Experimental data as given in PubChem BioAssay (NCATS).
“And” between values parts separate entries of the source, which are not always exact repeats. Equal entries are not always repeated. Results filed as inconclusive are left out. The source made the active and inactive calls. Calls come from the whole dose curve; as a rule, active = well fitted curve in the direction sought with a large enough effect; inconclusive = small, poorly fitted or top-dose-only effect, or another doubt; inactive = no such curve, though single readings can be large; an effect the other way counts as inactive or inconclusive.

Legend:
W2 = assay: qHTS profiling for inhibitors of Plasmodium falciparum proliferation (AID 504749); note: nearly all actives have a fitted effect of over 60% in size; note: potency is the fitted concentration of half-maximal effect; conditions: P. falciparum in erythrocytes, SYBR Green DNA, 72 h; series mostly up to 28.7 µM
Method in brief: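 SYBR Green fluorescence of parasite DNA, read after lysis and overnight dark incubation, measured growth over 72 h in erythrocyte culture at 0.3% parasitemia and 2.5% hematocrit. Data normalised to DMSO and 0.29 uM artemisinin, with plate-drift correction.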

CRL-7250 = normal cell line; assay: Cytotoxic Profiling of Annotated Libraries Using Quantitative High-Throughput Screening (AID 1296008); conditions: Five cell lines viability, CellTiter-Glo ATP luminescence, 48-72 h; max response: stronger effect = lower value; note: nearly all actives have a fitted effect of over 60% in size; for max response: % is set by controls: 0 for no effect and ±100 for the full control effect
Method in brief: (§1)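 Cytotoxicity was measured as CellTiter-Glo ATP luminescence, read after 10 min at room temperature. Compound treatment of the cells lasted 48 or 72 hr at 37 degrees Celsius in a qHTS format.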

HEK293 = assay: as above; conditions: Five cell lines viability, CellTiter-Glo ATP luminescence, 48-72 h; max response: stronger effect = lower value
Method in brief: as §1

HaCat [1] = assay: as above; conditions: Five cell lines viability, CellTiter-Glo ATP luminescence, 48-72 h; max response: stronger effect = lower value
Method in brief: as §1

KB-3-1 = assay: as above; conditions: Five cell lines viability, CellTiter-Glo ATP luminescence, 48-72 h; max response: stronger effect = lower value
Method in brief: as §1

NIH3T3 [2] = assay: as above; conditions: Five cell lines viability, CellTiter-Glo ATP luminescence, 48-72 h; max response: stronger effect = lower value
Method in brief: as §1

HACAT [3] = assay: qHTS assay to identify novel small-molecules to repurpose for Merkel cell carcinoma treatment (AID 1296009); conditions: MCC and control cell lines, CellTiter-Glo viability, 72 h; at 44.8 µM (top of the series) unless noted; note: nearly all actives have a fitted effect of over 60% in size
Method in brief: (§2)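 Cell viability, measured as CellTiter-Glo luminescence, was normalized between DMSO and no-cell wells. The cells had been exposed to 8- or 11-point compound dilutions for 72 hr at 37 degree celsius.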

HEK293T = assay: as above; conditions: MCC and control cell lines, CellTiter-Glo viability, 72 h; at 44.8 µM (top of the series) unless noted
Method in brief: as §2

MCC-13 = assay: as above; conditions: MCC and control cell lines, CellTiter-Glo viability, 72 h; series mostly up to 46 µM
Method in brief: as §2

MCC-26 = assay: as above; conditions: MCC and control cell lines, CellTiter-Glo viability, 72 h; series mostly up to 46 µM
Method in brief: as §2

MKL-1 = assay: as above; conditions: MCC and control cell lines, CellTiter-Glo viability, 72 h; series mostly up to 46 µM
Method in brief: as §2

MKL-2 = assay: as above; conditions: MCC and control cell lines, CellTiter-Glo viability, 72 h; series mostly up to 46 µM
Method in brief: as §2

UISO = assay: as above; conditions: MCC and control cell lines, CellTiter-Glo viability, 72 h; series mostly up to 46 µM
Method in brief: as §2

WaGa = assay: as above; conditions: MCC and control cell lines, CellTiter-Glo viability, 72 h; series mostly up to 46 µM
Method in brief: as §2

C33A = assay: Primary qHTS to identify gynecologic anti-cancer compounds using libraries of approved drugs and bioactive compounds (AID 1345084); conditions: Gynecologic cancer cell panel viability, ATPlite luminescence, 48 h; series mostly up to 57.5 µM; note: % is set by controls: 0 for no effect and ±100 for the full control effect; nearly all actives have a fitted effect of over 55% in size
Method in brief: (§3)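 48 h compound exposure at 37 C, 5% CO2; five-point qHTS. ATPlite luminescence readout of cell ATP.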

CAOV3 = assay: as above; conditions: Gynecologic cancer cell panel viability, ATPlite luminescence, 48 h; series mostly up to 57.5 µM
Method in brief: as §3

CASKI = assay: as above; conditions: Gynecologic cancer cell panel viability, ATPlite luminescence, 48 h; series mostly up to 57.5 µM
Method in brief: as §3

Es-2 = assay: as above; conditions: Gynecologic cancer cell panel viability, ATPlite luminescence, 48 h; series mostly up to 57.5 µM
Method in brief: as §3

HeLa = assay: as above; conditions: Gynecologic cancer cell panel viability, ATPlite luminescence, 48 h; series mostly up to 57.5 µM
Method in brief: as §3

NIH3T3 [4] = assay: qHTS assay to identify novel small-molecules to repurpose for Merkel cell carcinoma treatment (AID 1296009); conditions: MCC and control cell lines, CellTiter-Glo viability, 72 h; at 44.8 µM (top of the series) unless noted; note: nearly all actives have a fitted effect of over 60% in size
Method in brief: as §2

CC1(C)OC(=O)NC1=O
inactive: Potency (W2) | max response (CRL-7250) 4.73% | outcome (HEK293) | outcome (HaCat [1]) | max response (KB-3-1) 1.34% | max response (NIH3T3 [2]) 3.48% | outcome (HACAT [3]) | outcome (HEK293T) | Potency (MCC-13) | Potency (MCC-26) | Potency (MKL-1) | Potency (MKL-2) | Potency (UISO) | Potency (WaGa) | Potency (C33A) | Potency (CAOV3) | Potency (CASKI) | Potency (Es-2) | Potency (HeLa)

CCCCOC(=O)c1ccc(O)cc1
inactive: max response (CRL-7250) 0.245% | outcome (HEK293) | outcome (HaCat [1]) | max response (KB-3-1) 0.659% | max response (NIH3T3 [2]) -12.6% | outcome (HACAT [3]) | outcome (HEK293T) | Potency (MCC-13) | Potency (MCC-26) | Potency (MKL-1) | Potency (MKL-2) | Potency (UISO) | Potency (WaGa) | Potency (C33A) | Potency (CAOV3) | Potency (CASKI) | Potency (Es-2) | Potency (HeLa)

O=C(O)c1ccccn1
inactive: Potency (W2) | max response (CRL-7250) -6.73% | outcome (HEK293) | outcome (HaCat [1]) | max response (KB-3-1) -2.2% | outcome (NIH3T3 [2]) | outcome (HACAT [3]) | outcome (HEK293T) | Potency (MCC-13) | Potency (MCC-26) | Potency (MKL-1) | Potency (MKL-2) | outcome (NIH3T3 [4]) | Potency (UISO) | Potency (WaGa) | Potency (C33A) | Potency (CAOV3) | Potency (CASKI) | Potency (Es-2) | Potency (HeLa)

O=C(O)CC(O)C(=O)O (configuration not stated)
inactive: Potency (W2) | max response (CRL-7250) -10.5% | outcome (HEK293) | outcome (HaCat [1]) | max response (KB-3-1) 15.7% | max response (NIH3T3 [2]) 4.82% | outcome (HACAT [3]) | outcome (HEK293T) | Potency (MCC-13) | Potency (MCC-26) | Potency (MKL-1) | Potency (MKL-2) | Potency (UISO) | Potency (WaGa) | Potency (C33A) | Potency (CAOV3) | Potency (CASKI) | Potency (Es-2) | Potency (HeLa)

COc1cc2[nH]c(=O)[nH]c(=O)c2cc1OC
inactive: Potency (W2) | outcome (CRL-7250) | outcome (HEK293) | outcome (HaCat [1]) | max response (KB-3-1) 35.7% | max response (NIH3T3 [2]) 2.37% | outcome (HACAT [3]) | outcome (HEK293T) | Potency (MCC-13) | Potency (MCC-26) | Potency (MKL-1) | Potency (MKL-2) | Potency (UISO) | Potency (WaGa) | Potency (C33A) | Potency (CAOV3) | Potency (CASKI) | Potency (Es-2) | Potency (HeLa)

O=C(O)Cc1sc(-c2ccccc2)nc1-c1ccc(Cl)cc1
inactive: max response (CRL-7250) 3.43% | outcome (HEK293) | outcome (HaCat [1]) | max response (KB-3-1) -1.67% and -19.6% and -27.8% | max response (NIH3T3 [2]) -0.692% | outcome (HACAT [3]) | outcome (HEK293T) | Potency (MCC-13) | Potency (MCC-26) | Potency (MKL-1) | Potency (MKL-2) | Potency (UISO) | Potency (WaGa) | Potency (C33A) | Potency (CAOV3) | Potency (CASKI) | Potency (Es-2) | Potency (HeLa)

O=C1c2c(O)cccc2Cc2cccc(O)c21
inactive: Potency (W2) | max response (CRL-7250) 0.516% | outcome (HEK293) | outcome (HaCat [1]) | max response (KB-3-1) -0.793% | max response (NIH3T3 [2]) 4.73% | outcome (HACAT [3]) | outcome (HEK293T) | Potency (MCC-13) | Potency (MCC-26) | Potency (MKL-1) | Potency (MKL-2) | Potency (UISO) | Potency (WaGa) | Potency (C33A) | Potency (CAOV3) | Potency (CASKI) | Potency (Es-2) | Potency (HeLa)

COc1cc(C)c(Cc2cnc(N)nc2N)cc1OC
inactive: max response (CRL-7250) 0.178% | outcome (HEK293) | outcome (HaCat [1]) | max response (KB-3-1) 7.84% | max response (NIH3T3 [2]) 0.338% | outcome (HACAT [3]) | outcome (HEK293T) | Potency (MCC-13) | Potency (MCC-26) | Potency (MKL-1) | Potency (MKL-2) | Potency (UISO) | Potency (WaGa) | Potency (C33A) | Potency (CAOV3) | Potency (CASKI) | Potency (Es-2) | Potency (HeLa)

O=C1NS(=O)(=O)c2ccccc21
inactive: Potency (W2) | max response (CRL-7250) -9.05% | outcome (HEK293) | outcome (HaCat [1]) | max response (KB-3-1) 20.6% | max response (NIH3T3 [2]) -6% | outcome (HACAT [3]) | outcome (HEK293T) | Potency (MCC-13) | Potency (MCC-26) | Potency (MKL-1) | Potency (MKL-2) | Potency (UISO) | Potency (WaGa) | Potency (C33A) | Potency (CAOV3) | Potency (CASKI) | Potency (Es-2) | Potency (HeLa)

O=c1cc[nH]c(=S)[nH]1
inactive: Potency (W2) | max response (CRL-7250) 1.22% | outcome (HEK293) | outcome (HaCat [1]) | max response (KB-3-1) -6.83% | max response (NIH3T3 [2]) -2.25% | outcome (HACAT [3]) | outcome (HEK293T) | Potency (MCC-13) | Potency (MCC-26) | Potency (MKL-1) | Potency (MKL-2) | Potency (UISO) | Potency (WaGa) | Potency (C33A) | Potency (CAOV3) | Potency (CASKI) | Potency (Es-2) | Potency (HeLa)

CCCOC(=O)c1ccccc1
inactive: Potency (W2) | max response (CRL-7250) -5.05% | outcome (HEK293) | outcome (HaCat [1]) | max response (KB-3-1) -10.8% | max response (NIH3T3 [2]) 2.42% | outcome (HACAT [3]) | outcome (HEK293T) | Potency (MCC-13) | Potency (MCC-26) | Potency (MKL-1) | Potency (MKL-2) | Potency (UISO) | Potency (WaGa) | Potency (C33A) | Potency (CAOV3) | Potency (CASKI) | Potency (Es-2) | Potency (HeLa)

CCN(CC)CCNC(C(=O)OCCC(C)C)c1ccccc1 (configuration not stated)
active: Potency (W2) 4.78 µM
inactive: max response (CRL-7250) 1.18% | outcome (HEK293) | outcome (HaCat [1]) | max response (KB-3-1) 11.9% | outcome (NIH3T3 [2]) | outcome (HACAT [3]) | outcome (HEK293T) | Potency (MCC-13) | Potency (MCC-26) | Potency (MKL-1) | Potency (MKL-2) | outcome (NIH3T3 [4]) | Potency (UISO) | Potency (WaGa) | Potency (C33A) | Potency (CAOV3) | Potency (CASKI) | Potency (Es-2) | Potency (HeLa)
